The supplement of paper PMC13380429

System: Vero E6 infected with SARS-CoV-2
Assay: inhibition of SARS-CoV-2 cytopathic effect; higher = more antiviral protection, active = above 15
Settings: 48 h

Measured: inhibition of SARS-CoV-2 cytopathic effect

CN1CCN(CCCN2c3ccccc3Sc3ccc(S(=O)(=O)N(C)C)cc32)CC1 [thioproperazine]
inactive: 1 nM 0.81% | 8.33 nM 6.36% | 100 nM 5.52% | 833.33 nM 0.03% | 10000 nM 1.7%

CS(=O)(=O)Nc1c(O)ccc2c1CCC[C@H]2C1=NCCN1
inactive: 1 nM 1.13% | 8.33 nM -1.43% | 100 nM -1.29% | 833.33 nM 0.49% | 10000 nM -3.82%

CSc1ccc(C(=O)/C=C/c2cc(C)c(OC(C)(C)C(=O)O)c(C)c2)cc1 [elafibranor]
inactive: 1 nM -1.98% | 8.33 nM 1.58% | 100 nM -1.18% | 833.33 nM 2.15% | 10000 nM 3.31%

CCN(CC)Cc1ccc(C(=O)N(CCc2ccccc2OC)[C@@H]2CCNC2)cc1
inactive: 1 nM -1.07% | 8.33 nM -4.2% | 100 nM -1.66% | 833.33 nM -1.07% | 10000 nM -1.55%

O=C(NCCCCCCNC(=O)ON=C1CCCCC1)ON=C1CCCCC1
inactive: 1 nM 2.1% | 8.33 nM 0.56% | 100 nM 1.93% | 833.33 nM 2.74% | 10000 nM 2.7%

CC(C)NCC(O)c1ccc(N)c(C#N)c1 (stereo not given) [cimaterol]
inactive: 1 nM 6.86% | 8.33 nM 6.95% | 100 nM 10.5% | 833.33 nM 3.99% | 10000 nM 4.49%

CNCC[C@@H](Oc1ccccc1C)c1ccccc1 [atomoxetine]
inactive: 1 nM 1.13% | 8.33 nM 1.43% | 100 nM 3.37% | 833.33 nM 2.34% | 10000 nM -2.83%

CCCc1c(OCCCOc2ccc(OCC(=O)O)cc2)ccc(C(C)=O)c1O
inactive: 1 nM 3.84% | 8.33 nM -0.07% | 100 nM 1.16% | 833.33 nM 1.63% | 10000 nM 1.76%

CC1=C(/C=C/C(C)=C/C=C/C(C)=C/C(=O)Nc2ccc(O)cc2)C(C)(C)CCC1 [fenretinide]
inactive: 1 nM 2.01% | 8.33 nM 1.04% | 100 nM 0.95% | 833.33 nM -0.67% | 10000 nM 2.45%

FC(F)(F)Oc1ccc2nc(-c3ccc(OCCOCCOc4ccc(-c5nc6ccc(OC(F)(F)F)cc6[nH]5)nc4)cn3)[nH]c2c1
inactive: 1 nM -0.41% | 8.33 nM 1.44% | 100 nM 0.99% | 833.33 nM 3.47% | 10000 nM -6.61%

COc1ccc(-c2cc(=O)c3c(O)cc(O)cc3o2)cc1O [diosmetin]
inactive: 1 nM -0.61% | 8.33 nM -0.9% | 100 nM -1.66% | 833.33 nM -3.02% | 10000 nM 2.95%

O=c1ccn([C@@H]2O[C@H](COP(=O)(O)OP(=O)(O)OP(=O)(O)O)[C@@H](O)[C@H]2O)c(=O)[nH]1
inactive: 1 nM -0.655% | 8.33 nM 1.84% | 100 nM 3.83% | 833.33 nM 2.04% | 10000 nM -0.735%

N=C(N)N/N=C/c1c(Cl)cccc1Cl [guanaben-acetate]
inactive: 1 nM -2.82% | 8.33 nM -0.46% | 100 nM -3.74% | 833.33 nM -2.55% | 10000 nM -1.82%

CCCCCCCCOc1ccccc1C(=O)Nc1ccc(C(=O)OCC[N+](C)(CC)CC)cc1 [otilonium]
inactive: 1 nM 2.76% | 8.33 nM -0.22% | 100 nM 1.35% | 833.33 nM 1.63% | 10000 nM 0.68%

O=C1CCC[C@@H]2[C@H]3CCC[N+]4([O-])CCC[C@@H](CN12)[C@@H]34 (stereo not given in full) [oxymatrine]
inactive: 1 nM 2.76% | 8.33 nM 1.55% | 100 nM 1.11% | 833.33 nM 0.79% | 10000 nM -1.71%

O=C(Nc1cccnc1)c1cc(-c2ccnc(F)c2)ccc1OCc1ccccc1
inactive: 1 nM 2.42% | 8.33 nM -0.98% | 100 nM 4.16% | 833.33 nM 4.08% | 10000 nM 3.44%

CC1(C)CCC(C)(C)c2cc(C(=O)Nc3ccc(C(=O)O)cc3)ccc21
inactive: 1 nM 0.12% | 8.33 nM 2.74% | 100 nM 1.53% | 833.33 nM 1.49% | 10000 nM 3.21%

c1ccc(-c2nc(CN3CCN(c4ncccn4)CC3)c[nH]2)cc1
inactive: 1 nM -2.28% | 8.33 nM -0.03% | 100 nM -3.72% | 833.33 nM -0.79% | 10000 nM -1.23%

CCCCCCN(CCCCCC)C(=O)Cc1c(-c2ccc(Cl)cc2)[nH]c2ccc(Cl)cc12
inactive: 1 nM 1.54% | 8.33 nM 2.57% | 100 nM -1.81% | 833.33 nM -0.56% | 10000 nM -0.57%

Cc1nnc(C(=O)NC(C)(C)c2nc(C(=O)NCc3ccc(F)cc3)c(O)c(=O)n2C)o1 [raltegravir]
inactive: 1 nM 3.09% | 8.33 nM -0.27% | 100 nM 2.75% | 833.33 nM 1.2% | 10000 nM 1.12%

BrC1C(Br)C(Br)C(Br)C(Br)C1Br (stereo not given) [1,2,3,4,5,6-hexabromocyclohexane]
inactive: 1 nM -2.03% | 8.33 nM -1.15% | 100 nM -1.07% | 833.33 nM -1.96% | 10000 nM 9.07%

CC[n+]1c(-c2ccccc2)c2cc(N)ccc2c2ccc(N)cc21 [homidium]
inactive: 1 nM 4.78% | 8.33 nM 6.71% | 100 nM 5.98% | 833.33 nM 0.35% | 10000 nM 6.13%

NC(=O)Nc1cc(-c2cccc(F)c2)sc1C(=O)N[C@H]1CCCNC1
inactive: 1 nM -2.18% | 8.33 nM 0.53% | 100 nM -2.2% | 833.33 nM -4.24% | 10000 nM -19.5%

C=C1/C(=C\C=C2/CCC[C@]3(C)[C@@H]([C@H](C)/C=C/[C@H](C)C(C)(C)O)CC[C@@H]23)C[C@@H](O)C[C@@H]1O [ercalcitriol]
inactive: 1 nM -1.77% | 8.33 nM 0.83% | 100 nM -0.6% | 833.33 nM 2.88% | 10000 nM 3.34%

O=C(O)COc1nn(Cc2ccccc2)c2ccccc12 [bendazac]
inactive: 1 nM -1.4% | 8.33 nM 2.21% | 100 nM 0.57% | 833.33 nM -1.97% | 10000 nM -2.52%

CC(C)n1nnc2cc(C(=O)O)ccc21
inactive: 1 nM 2.69% | 8.33 nM 0.35% | 100 nM -0.23% | 833.33 nM -0.38% | 10000 nM -1.63%

C#C[C@]1(O)CC[C@H]2[C@@H]3CCC4=CC(=O)CC[C@]4(C)[C@H]3CC[C@@]21C [ethisterone]
inactive: 1 nM 2.99% | 8.33 nM 3.61% | 100 nM 2.08% | 833.33 nM -0.95% | 10000 nM 2.77%

CCN(CC)CCNC(=O)COc1ccc(OC)cc1 [mefexamide]
inactive: 1 nM 1.84% | 8.33 nM 2.71% | 100 nM -0.86% | 833.33 nM -0.89% | 10000 nM -2.3%

CC(C)=CCC/C(C)=C/CC/C(C)=C/C=C/C(C)=C/C(=O)O [peretinoin]
inactive: 1 nM 0.75% | 8.33 nM 0.23% | 100 nM -1.49% | 833.33 nM 0.48% | 10000 nM 0.08%

CC(C)c1noc(N2CCC(COc3ccc(-c4ccc(S(C)(=O)=O)cc4)nc3)CC2)n1
inactive: 1 nM -1.46% | 8.33 nM -1.84% | 100 nM -1.48% | 833.33 nM -0.49% | 10000 nM -0.23%

Cn1cc(-c2ccc3nnc(Sc4ccc5ncccc5c4)n3n2)cn1
inactive: 1 nM 0.46% | 8.33 nM -0.33% | 100 nM -1.37% | 833.33 nM -0.25% | 10000 nM 3.33%

O=C(CCCCCCNC(=O)c1cnc(N(c2ccccc2)c2ccccc2)nc1)NO
inactive: 1 nM -0.34% | 8.33 nM -1.04% | 100 nM 2.13% | 833.33 nM -4.05% | 10000 nM -10.5%

O=C(O)/C=C1\CCCc2ccccc2[C@H]1O (racemic)
inactive: 1 nM 0.95% | 8.33 nM 1.44% | 100 nM 1.65% | 833.33 nM 1.72% | 10000 nM 4.1%

NC1=NC(=O)N([C@H]2C[C@H](O)[C@@H](CO)O2)CN1
inactive: 1 nM -1.14% | 8.33 nM -2.12% | 100 nM 0.08% | 833.33 nM 0.71% | 10000 nM -0.27%

CC[C@@H]1Cn2c(c3nc(-c4ccccc4)nc-3n(C)c2=O)N1
inactive: 1 nM -0.6% | 8.33 nM -0.25% | 100 nM -1.09% | 833.33 nM 0.66% | 10000 nM 1.21%

CC(C)=CC[C@@H](O)C1=CC(=O)c2c(O)ccc(O)c2C1=O [Shikonin]
inactive: 1 nM 0.59% | 8.33 nM 0.65% | 100 nM 0.38% | 833.33 nM 3.65% | 10000 nM 2.04%

O=S(=O)(O)c1cc(I)c(O)c2ncccc12 [chiniofon]
inactive: 1 nM -0.29% | 8.33 nM -0.47% | 100 nM -0.93% | 833.33 nM 3.44% | 10000 nM -0.39%

Cc1cc(C)cc(C(=O)N(C)[C@H](Cc2ccc(-c3ccccc3)cc2)C(=O)N[C@@H](Cc2c[nH]c3ccccc23)C(=O)O)c1
inactive: 1 nM 0.46% | 8.33 nM 3.13% | 100 nM 5.42% | 833.33 nM 0.47% | 10000 nM 1.98%

OCc1c[nH]c2ccccc12 [indole-3-carbinol]
inactive: 1 nM -1.46% | 8.33 nM 0.47% | 100 nM -3.76% | 833.33 nM -0.69% | 10000 nM -14.3%

O=C(O)CCC(=O)OC[C@@H](NC(=O)C(Cl)Cl)[C@H](O)c1ccc([N+](=O)[O-])cc1 [chloramphenicol-sodium-succinate]
inactive: 1 nM 3.1% | 8.33 nM -0.01% | 100 nM 2.32% | 833.33 nM 3.18% | 10000 nM 1.6%
